Source: PubChem BioAssay AID720519 (National Center for Advancing Translational Sciences (NCATS), 2013)
Results filed as inconclusive are left out. Values without a mark were called inactive. Activity calls are given as the source filed them. Calls come from the whole dose curve; as a rule, active = well fitted activation curve with a large enough effect; inconclusive = small, poorly fitted or top-dose-only effect; inactive = flat fitted curve, though single readings scatter.

Assay: qHTS for Inhibitors of Cell Surface uPA Generation: Confirmatory Assay for Cherry-picked Compounds; for inhibition: 0% is about no effect
Settings: cell surface uPA activity generation, qHTS confirmation; series mostly up to 115 µM; inhibition: at the top concentration
Procedure, shortened: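 RAW 264.7 cells at 4000/well, incubated overnight, then treated with compounds. After 24 h at 37 C, viability was read by ATPlite luminescence. An increase in signal indicates blocked uPA-dependent LF entry.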
Potency is the fitted concentration of half-maximal effect.

| SMILES | inhibition [%] | Potency |
| --- | --- | --- |
| CCCCn1c(-c2cccnc2)nc2cc3[nH]c(=O)c(C(C)C)nc3cc21 | 4.78 |  |
| O=C(CNS(=O)(=O)c1ccc(F)cc1)Nc1ccccc1 | -1.01 |  |
| COc1ccc(CCNC(=O)Cn2c(=O)n(-c3cc(F)ccc3F)c(=O)c3sccc32)cc1OC | -0.0942 |  |
| CC(=O)NCCc1cnc[nH]1 | -2.18 |  |
| O=C(COC(=O)Cn1cnc2ccccc21)NCc1ccc(F)cc1 | 0.451 |  |
| CCO[C@H]1OC(C(=O)N2CCCCCCC2)=C[C@@H](c2ccc(C(F)(F)F)cc2)[C@@H]1CCCO | -2.91 |  |
| CS/C(=C\[N+](=O)[O-])Nc1ccccc1 | -3.31 |  |
| Cc1ccc([C@H]2C(C(=O)O)=CC[C@@H](c3cccc(C)c3)N2S(=O)(=O)c2ccc(C)cc2)cc1 | -2.73 |  |
| C=CCn1c(SCCN2C(=O)c3ccccc3C2=O)nc2scc(-c3ccc(F)cc3)c2c1=O | 5.25 |  |
| CCN(C(=O)c1c(C)noc1C)c1c(N)n(Cc2ccccc2)c(=O)[nH]c1=O | -0.453 |  |
| CCOc1ccc(-n2cnc3scc(-c4ccc(OC)c(OC)c4)c3c2=O)cc1 | -3.77 |  |
| COc1cccc(C2CC(c3ccc(C)cc3)n3ncnc3N2)c1 (centres undefined) | 0.338 |  |
| C=CC(=O)N1C/C(=C/c2ccccc2)C(=O)/C(=C\c2ccccc2)C1 |  | 26.1 µM (active) |
| O=C(C[n+]1ccccc1)Nc1ccccc1C(F)(F)F | -0.214 |  |
| CCCCCOC(=O)C1=C(C)NC(=O)NC1c1ccccc1 (centres undefined) | 0.136 |  |
| CC(=O)Nc1sc(C)c(C)c1C(=O)OCC(=O)NC(C)c1ccccc1 (centres undefined) | -0.488 |  |
| O=S(=O)(/N=C(/c1ccccc1)N1CCOCC1)c1ccc(F)cc1F | -0.111 |  |
| CCc1nnc(NC(=O)CSc2nnnn2-c2cccc(C(C)=O)c2)s1 | -1.2 |  |
| Cc1cccc(-c2nc(CS(=O)CC(=O)NCc3cccs3)c(C)o2)c1 (centres undefined) | -3.26 |  |
| O=C(NCc1ccc(F)cc1)c1cc(S(=O)(=O)N2CCCCC2)ccc1N1CCOCC1 | -1.49 |  |

| SMILES | inhibition [%] | Potency |
| --- | --- | --- |
| Cc1cc2[nH]c(=O)c(=O)[nH]c2cc1S(=O)(=O)NC1CCC(C)CC1 (centres undefined) | -1.26 |  |
| Cc1cc(C)n(C(=O)c2cccc([N+](=O)[O-])c2)n1 | -3.17 |  |
| C[n+]1c2cc(N)ccc2cc2ccc(N)cc21 | -3.52 |  |
| Cc1cccc(NC(=O)C2CCCN(S(=O)(=O)c3cccc4cccnc34)C2)c1 (centres undefined) | -1.96 |  |
| CCC(C)C(NC(=O)c1ccccc1)C(=O)Nc1ccc(S(=O)(=O)Nc2cc(C)nc(C)n2)cc1 (centres undefined) | -2.37 |  |
| COc1ccc(C)cc1NC(=O)NNC(=O)C1CCC(C(C)(C)C)CC1 (centres undefined) | -3.28 |  |
| COc1ccc(N2CCN(S(=O)(=O)c3ccc4c(c3)NC(=O)CS4)CC2)cc1 | -0.636 |  |
| COc1ccccc1CCNC(=O)C(=O)NCC1OCCN1S(=O)(=O)c1ccc(OC)c(OC)c1 (centres undefined) | -1.7 |  |
| Cn1c(=O)c2c(ncn2CCO)n(C)c1=O | -1.74 |  |
| O=C(CCS(=O)(=O)c1ccc2c(c1)NC(=O)CS2)NCCc1ccc(Cl)cc1 | -0.234 |  |
| CC1(CC(=O)N/N=C/c2cc(Br)c(O)cc2O)OCCO1 | -3.24 |  |
| Cn1c(SCC(=O)NNC(=O)c2ccc(Br)cc2)nnc1-c1cccnc1 | -1.95 |  |
| CN(/N=C/c1cc(Cl)cc(Cl)c1O)C(=S)NC(C)(C)C | -3.36 |  |
| COc1ccc2[nH]cc(S(=O)(=O)c3ccc(C(C)C)cc3)c(=O)c2c1 | 0.422 |  |
| Cc1[nH]c2ccc(C(=O)OC(C)C(=O)NC3CCCCC3C)cc2c1C (centres undefined) | -3.36 |  |
| Cc1cccc(N2CCN(Cc3ccc(Br)o3)CC2)c1C | 1.91 |  |
| CCOc1ccc(C2(C)CC(=O)N(C)C2=O)cc1 (centres undefined) | -2.12 |  |
| CCCN1CCN(C2CCCCC2NS(=O)(=O)c2ccc(Cl)cc2)CC1 (centres undefined) | 11.2 |  |
| S=C(Nc1ccccc1Oc1ccccc1)NC1CCCC1 | -3.1 |  |
